Source: PubChem BioAssay
Cycloheximide cs: counter-screen hit for Shiga toxin inhibitors, cycloheximide. cell reporter, cycloheximide protein synthesis inhibition counterscreen. max response, %. 300,000 compounds, 12% hits; in the data active = max response mostly above about 13%, no sharp cut-off; inactive = mostly below about 14%; note: read at 38.3 µM for the half of the compounds with a filed dose; 0% is about no effect
Shiga toxin inh: Shiga toxin inhibition; Vero cells, Shiga toxin protein synthesis inhibition reporter; inhibition, % at 38.7 µM; 290,000 compounds, 9.2% hits; AID 2315; in the data active = inhibition mostly above about 28%, no sharp cut-off; inactive = mostly below about 43%; note: 0% is about no effect
Pf growth 96h: P. falciparum growth inhibition at 96 hour, primary screen for plastid delayed-death inhibitors; P. falciparum luciferase reporter growth, 96 h; Potency, µM (highest dose often 28.7 µM), inactives show top-dose activity change, negative = inhibition, actives largely listed as inhibitors; 320,000 compounds, 6.9% hits; AID 504834; note: potency is the fitted concentration of half-maximal effect; % is set by controls: 0 for no effect and ±100 for the full control effect
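Two parasite generations (96 h, 37 C, 5% CO2) of compound exposure in infected erythrocytes (0.05% parasitemia, 2% hematocrit). Luciferase-reporter P. falciparum; decreased luminescence indicates inhibited growth, aimed at apicoplast-acting delayed death.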
Pf growth 48h: P. falciparum growth inhibition at 48 hours (one generation) | P. falciparum luciferase growth in erythrocytes, 48 h | Potency, µM (top dose mostly 28.7 µM), without a hit: at the highest dose activity change, negative = inhibition, hits mostly inhibitors | 310,000 compounds, 5.9% hits | AID 504832; note: potency is the fitted concentration of half-maximal effect; % is set by controls: 0 for no effect and ±100 for the full control effect
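A one-generation exposure of luciferase-tagged malaria parasites in RPMI 1640/Albumax erythrocyte culture, 37 C and 5% CO2. Inhibition is inferred from decreased luminescence after adding detection reagent.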
HCMV inh: blocks human cytomegalovirus replication; 410,000 compounds, 4.5% hits; HFF cells, HCMV-luciferase reporter, 72 h; stronger effect = lower value; AID 1259415; activity change, negative = inhibition, % at 57.5 µM; in the data active = activity change below about -60%; inconclusive = no clear call, values can overlap the other calls; inactive = above about -39%; note: % is set by controls: 0 for no effect and ±100 for the full control effect
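After 16 h attachment at 37C, HFF cells received test compound and HCMV-luciferase (1 PFU/cell); reporter luminescence read 72 h later, data normalized against buffer-only and known inhibitor Salinomycin.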
Starred values were filed as active, the others as inactive; u = inconclusive; x = no result shown. Hits are enriched below; roughly 20% of the tested compounds scored in any of these assays. Unless noted, calls come from the whole dose curve; as a rule, active = well fitted inhibition curve with a large enough effect; inconclusive = small, poorly fitted or top-dose-only effect, or another doubt; inactive = no such curve, though single readings can be large or run the other way.

SMILES	Cycloheximide cs	Shiga toxin inh	Pf growth 96h	Pf growth 48h	HCMV inh
CCc1ccc(S(=O)(=O)c2nnn3c2nc(N2CCCC2)c2sccc23)cc1	x	x	x	x	19
CN(C)c1nc(NCc2ccccc2)nc(N/N=C/c2ccc3c(c2)OCO3)n1	-3	-2	u	12µM*	u
COc1ccccc1Oc1cn[nH]c1-c1ccc(O)cc1O	1	-16	u	u	-66*
COc1ccc(-c2ccc(-c3nnc(-c4ccncc4)o3)cc2)cc1	-3	-5	u	x	x
Cn1c(SCC(=O)N2c3ccccc3CCc3ccccc32)nnc1-c1cc2ccccc2cc1O	-2	-5	-92%	1.9µM*	-65*
Cc1ccc2[nH]c3c(N4CCOCC4)ncnc3c2c1	24	48	u	u	u
Cc1ccsc1C(=O)N1CCCC(CO)(Cc2ccccc2)C1 (centres undefined)	22*	38	u	3%	15
COc1ccc(C)cc1NC(=O)CN1CCN(S(=O)(=O)c2ccc3ccccc3c2)CC1	x	x	12µM*	u	u
CCOC(=O)c1cnc(-n2nc(C)cc2C)nc1Nc1ccc(N(C)C)cc1	9	12	3.3µM*	5.2µM*	-5
COC(=O)c1[nH]c2ccc(Br)cc2c1NC(=O)C(C)N1CCN(C2CCCCC2)CC1 (centres undefined)	-6	13	2.1µM*	u	-13
O=C(NCCc1ccccc1Cl)c1ccc2c(c1)nc1n2CCCCC1	x	x	x	x	-81*
CC(NC(=O)c1ccccc1O)c1ccccc1 (centres undefined)	-1	-16	x	-13%	u
COC(=O)c1sccc1NC(=O)Nc1ccc(OC)cc1	35*	108*	7%	67%	40
O=C(NCc1ccc(F)cc1)C(=O)NCC1OCCN1S(=O)(=O)c1cc(F)ccc1F (centres undefined)	x	x	x	x	27
COc1ccccc1CNC(=O)CCCn1c(=O)c2ccccc2n(CC(=O)Nc2c(C)cc(C)cc2C)c1=O	x	x	x	x	3
CCN(C(=O)c1cnc(N2CCN(c3ncccn3)CC2)c2ccccc12)c1cccc(Cl)c1	7	-17	-2%	u	-85*
C[C@H]1[C@@H](NS(=O)(=O)Cc2ccccc2)CC[C@@]23CCCN2C(=O)CCC[C@@H]13	x	x	x	x	5
O=[N+]([O-])c1ccc(-c2nc(Cl)c3c(n2)CCCC3)o1	x	x	x	x	-69*
CCN(CC)c1ccc(/C=N/NC(=S)NC)c(O)c1	30*	77*	-22%	u	-13
COc1ccc(S(=O)(=O)N2CCC(C(=O)NCC3CCCO3)CC2)cc1C (centres undefined)	-2	-5	33%	13%	2
COc1cc(C#N)ccc1OCC(=O)NCc1cccs1	15*	53	22%	134%	5
CC(Oc1ccc(Cl)cc1Cl)C(=O)Nc1cccc(O)c1 (centres undefined)	31*	43	u	0%	2
CN1CCN(c2ccc(NC(=O)c3ccc(Cl)cc3Cl)cc2)CC1	15*	x	-21%	-28%	65
Cc1cccc(-n2ncc3c(N4CCC5(CC4)OCCO5)ncnc32)c1	13*	49	87%	168%	92
CC(=Nc1ccc(O)cc1)c1sc2ccccc2c1O	48*	95*	42%	128%	-20
SMILES	Cycloheximide cs	Shiga toxin inh	Pf growth 96h	Pf growth 48h	HCMV inh
O=C1CCC[C@@H]2C[C@@]3(C[C@@H]4CCN1[C@H]24)Nc1cc(Cl)c(Cl)cc1NC3=NCc1ccccc1	x	x	x	x	39
Cc1c(NC(=O)c2ccc([N+](=O)[O-])o2)cccc1-c1nc2ncccc2o1	1	9	11%	12µM*	-86*
Cc1oc2ncn(CC(C)C)c(=O)c2c1C(=O)NCCCN(Cc1ccccc1)C(C)C	x	x	x	x	4
N#Cc1nc(Cc2ccccc2)oc1NCc1ccccc1Cl	48*	41*	x	u	-32
COC(=O)C1=C(C)N(C2CCCCC2)C(=O)/C1=C\c1cccs1	1	-1	-20%	1%	-25
CCC/C(=N\NC(=O)CNC(=O)/C=C/c1ccco1)c1ccccc1	13*	-112	37%	10%	u
C/C(=N/NC(=O)CN1CCN(S(=O)(=O)c2ccc(Br)cc2)CC1)c1ccco1	-1	-8	u	-14%	u
Cc1ccc2occ(/C=N/NC(=O)[C@@H](N)Cc3ccccc3)c(=O)c2c1	0	-5	-13%	u	-84*
Cc1ccccc1NC(=O)CN1C(=O)CSc2ccc(S(=O)(=O)N3CCCC3)cc21	-6	2	13µM*	-16%	10
CCOC(=O)c1c(C)[nH]c(C(=O)CSc2nnc(-c3ccncc3)n2CC)c1C	-1	14	x	-9%	-30
COc1ccc(-c2[nH]ncc2CNCCc2ncccc2C)cc1F	6	-1	u	29%	-12
COc1ccccc1NCN1C(=O)CCC1=O	-3	-1	29%	29%	43
CCOC(=O)C1CCN(S(=O)(=O)c2cc(-c3onc(C)c3C)ccc2C)CC1	x	x	x	x	61
O=C(N/C=N/OCc1cccc(C(F)(F)F)c1)N1OC[C@@H]2COc3ccc4ccccc4c3[C@@H]21	-2	-20	x	u	-18
CCOC(=O)C1(CCOc2ccccc2)CCN(CC=C(C)C)CC1	-3	20	-81%	116%	15
O=C(Cn1cccn1)N1CCCC(N2CCN(c3ccccc3F)CC2)C1 (centres undefined)	-3	-2	3.7µM*	27%	u
CCCCOc1ccc(C2c3c(oc4ccc(C)cc4c3=O)C(=O)N2CCCN(C)C)cc1OCC (centres undefined)	x	x	x	x	-21
Cc1cc(C)n(-c2cc(C(C)(C)C)nc3c(-c4ccc(Cl)cc4)cnn23)n1	29*	64*	u	u	-25
CCO[C@H]1OC(C(=O)N2CCN(Cc3ccc4c(c3)OCO4)CC2)=C[C@@H](C)[C@@H]1CCCO	1	2	3%	-1%	-4
O=C1C=C(c2cccs2)C[C@H](c2ccccc2)[C@H]1n1nnc([N+](=O)[O-])n1	-2	-6	u	u	-80*
c1ccc2sc(N3CCCCC3)nc2c1	x	x	x	x	-31
CCc1ccc2c(c1)c(=O)c(C(=O)c1ccccc1)cn2CC(=O)Nc1ccc(C)c(Cl)c1	x	x	x	x	-69*
COc1ccc(/C=C/C(=O)c2cc(F)ccc2OC(=O)c2ccccc2)cc1OC	x	x	x	x	-97*
CCOCCCNC(=O)c1cn(C)c2ccc(S(=O)(=O)N3CCCC3)cc2c1=O	-1	-6	6.6µM*	-27%	8
COc1ccc(CN2CCNC(=O)C2CC(=O)NCC2CCOCC2)c(F)c1 (centres undefined)	1	-5	10µM*	6%	-2
